Results with a measured potency or affinity are listed apart. Values without a mark were called inactive. Calls of active or inactive are those of the source. How the calls were made is not given here.
Assay: cytotoxicity in HeLa cells, dose response, cytotoxicity control, cell-based, 24 h, dry powder (AID 651774)
Details: HeLa viability, CellTiter-Glo ATP luminescence; series mostly up to 35 µM; activity change, negative = cytotoxicity: at the top concentration

Going from `CS(=O)(=O)c1ccc(CC(=O)NC2CCCC2)cc1` to `CS(=O)(=O)c1cccc(CC(=O)NC2CCCC2)c1`, the “activity change, negative = cytotoxicity” value falls from 0.072% to -3.23%.

Going from `Cc1ccc2cc3c(NC(=O)c4ccco4)nn(C)c3nc2c1` to `Cc1cccc(CC(=O)NC2CCCC2)c1`, the “activity change, negative = cytotoxicity” value falls from -17% to -17.9%.

Compared with `CCN(Cc1ccc(N2CCCC2)cc1)c1nnnn1CC`, `Cn1nnnc1NCc1ccc(N2CCCC2)cc1` is lower in “activity change, negative = cytotoxicity” value: -1.69% for the first, -3.44% for the second.

Compared with `O=C(Cc1cccnc1)NC1CCCC1`, `O=C(Cc1ccccn1)NC1CCCC1` is lower in “activity change, negative = cytotoxicity” value: 10.9% for the first, -2.32% for the second.

Compared with `O=C(CCc1ccc(-c2ccccc2)cc1)NC1CCCC1`, `O=C(Cc1ccc(-c2ccccc2)cc1)NCC1CCCC1` is higher in “activity change, negative = cytotoxicity” value: -9.26% for the first, 9.56% for the second.

Compared with `Cn1nnc(NCc2ccc(C(F)(F)F)cc2)n1`, `FC(F)(F)c1ccc(CNc2nn[nH]n2)cc1` is higher in “activity change, negative = cytotoxicity” value: -1.34% for the first, 1.22% for the second.

Going from `CN1CCN(C(=O)Cc2ccc(-c3ccccc3)cc2)CC1` to `CN(C(=O)Cc1ccc(-c2ccccc2)cc1)C1CCCC1`, the “activity change, negative = cytotoxicity” value falls from 9.96% to -9.17%.

Compared with `Cn1nnc(NCc2ccc(N3CCCC3)cc2)n1`, `CC(C)n1nnc(NCc2ccc(N3CCCC3)cc2)n1` is lower in “activity change, negative = cytotoxicity” value: -6% for the first, -7.91% for the second.

Going from `O=C(Cc1cccc(OC(F)(F)F)c1)NC1CCCC1` to `N#Cc1ccc(CC(=O)NC2CCCC2)cc1`, the “activity change, negative = cytotoxicity” value rises from -1.72% to 12.5%.

First: Cn1nnc(NCc2ccccc2)n1
Second: Cn1nnnc1NCc1ccccc1
The “activity change, negative = cytotoxicity” value of the first is lower: -9.85% for the first, 11.8% for the second.

Compared with `CCC(C)NC(=O)Cc1ccc(-c2ccccc2)cc1` (centres undefined), `Cc1ccccc1CC(=O)NC1CCCC1` is higher in “activity change, negative = cytotoxicity” value: -13.7% for the first, 0.361% for the second.

For `CC(C)n1nnnc1NCc1ccc(N2CCCC2)cc1`, the “activity change, negative = cytotoxicity” value was -3.65%.

In the case of `O=C(NCc1ccc(-c2ccccc2)cc1)C1CCCC1`, the outcome is reported as “inactive”.
